# Experimental data taken from ChEMBL document CHEMBL1961873, “Compounds: GSK PKIS; Assays: Nanosyn kinase panel” (2012).
# Tests used:
# [1] = molecular target: Tyrosine-protein kinase SYK (Homo sapiens) (UniProt P43405); conditions: at 1 µM
# [2] = molecular target: T1, Tyrosine-protein kinase Tec (Homo sapiens) (UniProt P42680); conditions: at 0.1 µM
# T1 sequence (whole entry): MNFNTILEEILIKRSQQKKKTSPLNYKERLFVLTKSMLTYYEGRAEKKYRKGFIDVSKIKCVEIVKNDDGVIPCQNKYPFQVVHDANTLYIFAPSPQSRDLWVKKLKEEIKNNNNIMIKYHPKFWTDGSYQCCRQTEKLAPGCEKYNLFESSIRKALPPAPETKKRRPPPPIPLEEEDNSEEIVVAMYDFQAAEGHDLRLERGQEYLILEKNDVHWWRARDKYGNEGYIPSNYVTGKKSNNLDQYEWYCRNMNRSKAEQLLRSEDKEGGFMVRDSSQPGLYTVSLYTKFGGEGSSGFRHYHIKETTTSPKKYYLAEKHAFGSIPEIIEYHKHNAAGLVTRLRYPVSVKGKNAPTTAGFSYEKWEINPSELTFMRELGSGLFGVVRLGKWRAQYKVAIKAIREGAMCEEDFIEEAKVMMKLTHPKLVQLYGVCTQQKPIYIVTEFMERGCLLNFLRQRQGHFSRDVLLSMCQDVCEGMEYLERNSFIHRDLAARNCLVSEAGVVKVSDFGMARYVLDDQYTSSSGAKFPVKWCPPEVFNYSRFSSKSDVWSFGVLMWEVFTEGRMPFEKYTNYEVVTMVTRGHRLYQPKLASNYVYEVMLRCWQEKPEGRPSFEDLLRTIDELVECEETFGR
# [3] = molecular target: T1, Tyrosine-protein kinase Tec (Homo sapiens); conditions: at 1 µM
# [4] = molecular target: Angiopoietin-1 receptor (Homo sapiens) (UniProt Q02763); conditions: at 0.1 µM
# [5] = molecular target: Angiopoietin-1 receptor (Homo sapiens) (UniProt Q02763); conditions: at 1 µM
# [6] = molecular target: T2, Non-receptor tyrosine-protein kinase TNK1 (Homo sapiens) (UniProt Q13470); conditions: at 0.1 µM
# T2 sequence (whole entry): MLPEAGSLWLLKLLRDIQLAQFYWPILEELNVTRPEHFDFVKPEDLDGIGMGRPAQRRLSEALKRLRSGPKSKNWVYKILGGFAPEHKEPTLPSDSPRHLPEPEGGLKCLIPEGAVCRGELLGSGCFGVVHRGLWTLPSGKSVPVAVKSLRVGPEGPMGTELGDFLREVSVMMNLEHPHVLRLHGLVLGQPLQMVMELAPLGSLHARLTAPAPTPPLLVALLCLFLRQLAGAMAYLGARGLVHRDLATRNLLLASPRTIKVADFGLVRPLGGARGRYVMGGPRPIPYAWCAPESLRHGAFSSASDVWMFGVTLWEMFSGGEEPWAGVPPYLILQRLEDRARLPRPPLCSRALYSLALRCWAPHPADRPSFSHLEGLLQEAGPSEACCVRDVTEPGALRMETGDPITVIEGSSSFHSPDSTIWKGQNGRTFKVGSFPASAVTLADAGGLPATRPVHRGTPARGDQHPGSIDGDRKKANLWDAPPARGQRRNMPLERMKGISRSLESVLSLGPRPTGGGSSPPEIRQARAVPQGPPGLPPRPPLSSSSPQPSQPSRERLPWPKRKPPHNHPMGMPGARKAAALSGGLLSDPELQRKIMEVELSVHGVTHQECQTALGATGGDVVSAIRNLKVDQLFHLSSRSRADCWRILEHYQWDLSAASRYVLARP
# [7] = molecular target: T2, Non-receptor tyrosine-protein kinase TNK1 (Homo sapiens); conditions: at 1 µM
# [8] = molecular target: Activated CDC42 kinase 1 (Homo sapiens) (UniProt Q07912); conditions: at 0.1 µM
# Activated CDC42 kinase 1 (Homo sapiens), sequence (Q07912 whole entry, looked up): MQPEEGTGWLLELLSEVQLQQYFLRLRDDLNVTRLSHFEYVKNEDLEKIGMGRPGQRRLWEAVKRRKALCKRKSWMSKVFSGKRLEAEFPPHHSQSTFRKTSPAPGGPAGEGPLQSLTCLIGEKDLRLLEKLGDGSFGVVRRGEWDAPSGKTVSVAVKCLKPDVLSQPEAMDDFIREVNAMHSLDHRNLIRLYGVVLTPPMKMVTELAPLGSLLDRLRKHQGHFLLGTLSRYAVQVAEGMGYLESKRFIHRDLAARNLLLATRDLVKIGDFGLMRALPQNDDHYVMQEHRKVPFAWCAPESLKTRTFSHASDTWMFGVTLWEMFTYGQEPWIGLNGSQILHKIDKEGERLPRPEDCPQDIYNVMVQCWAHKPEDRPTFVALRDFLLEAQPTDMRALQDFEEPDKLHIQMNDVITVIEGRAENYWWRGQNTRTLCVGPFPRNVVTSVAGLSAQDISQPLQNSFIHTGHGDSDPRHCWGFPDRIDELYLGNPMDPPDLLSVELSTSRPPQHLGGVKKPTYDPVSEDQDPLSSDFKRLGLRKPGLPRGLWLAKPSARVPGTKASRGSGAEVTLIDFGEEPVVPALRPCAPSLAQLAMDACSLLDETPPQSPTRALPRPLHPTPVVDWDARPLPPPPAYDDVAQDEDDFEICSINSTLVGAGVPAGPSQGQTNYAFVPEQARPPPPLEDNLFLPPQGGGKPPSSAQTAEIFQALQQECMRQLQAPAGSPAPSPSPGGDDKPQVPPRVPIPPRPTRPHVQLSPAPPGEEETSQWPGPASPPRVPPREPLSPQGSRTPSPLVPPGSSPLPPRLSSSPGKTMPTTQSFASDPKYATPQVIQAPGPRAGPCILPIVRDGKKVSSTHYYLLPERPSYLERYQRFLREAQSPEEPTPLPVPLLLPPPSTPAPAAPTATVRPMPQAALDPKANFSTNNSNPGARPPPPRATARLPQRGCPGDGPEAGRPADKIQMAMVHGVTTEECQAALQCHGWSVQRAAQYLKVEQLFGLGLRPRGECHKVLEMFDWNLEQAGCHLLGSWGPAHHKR
# [9] = molecular target: Activated CDC42 kinase 1 (Homo sapiens) (UniProt Q07912); conditions: at 1 µM
# [10] = molecular target: High affinity nerve growth factor receptor (Homo sapiens) (UniProt P04629); conditions: at 0.1 µM
# High affinity nerve growth factor receptor (Homo sapiens), sequence (P04629 33-796 limits assumed): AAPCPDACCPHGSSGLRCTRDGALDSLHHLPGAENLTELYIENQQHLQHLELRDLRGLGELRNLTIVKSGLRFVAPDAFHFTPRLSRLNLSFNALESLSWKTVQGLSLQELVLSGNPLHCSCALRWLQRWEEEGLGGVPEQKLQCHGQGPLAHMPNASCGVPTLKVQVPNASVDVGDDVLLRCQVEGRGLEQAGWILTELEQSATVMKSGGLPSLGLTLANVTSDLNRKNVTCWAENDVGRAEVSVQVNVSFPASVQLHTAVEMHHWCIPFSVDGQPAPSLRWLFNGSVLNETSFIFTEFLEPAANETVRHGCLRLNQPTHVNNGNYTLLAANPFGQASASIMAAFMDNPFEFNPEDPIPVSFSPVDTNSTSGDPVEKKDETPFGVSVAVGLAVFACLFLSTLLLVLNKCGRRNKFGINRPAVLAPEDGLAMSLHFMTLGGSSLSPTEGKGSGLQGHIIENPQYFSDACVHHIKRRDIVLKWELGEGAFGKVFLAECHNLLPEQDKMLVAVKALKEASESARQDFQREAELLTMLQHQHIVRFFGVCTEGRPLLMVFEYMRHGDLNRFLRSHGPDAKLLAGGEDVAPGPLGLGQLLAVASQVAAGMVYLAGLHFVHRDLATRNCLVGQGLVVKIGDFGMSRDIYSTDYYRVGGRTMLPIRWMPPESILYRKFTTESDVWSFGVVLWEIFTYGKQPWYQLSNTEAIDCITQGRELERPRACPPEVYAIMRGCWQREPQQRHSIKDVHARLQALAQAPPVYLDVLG
# [11] = molecular target: High affinity nerve growth factor receptor (Homo sapiens) (UniProt P04629); conditions: at 1 µM
# [12] = molecular target: BDNF/NT-3 growth factors receptor (Homo sapiens) (UniProt Q16620); conditions: at 0.1 µM
# BDNF/NT-3 growth factors receptor (Homo sapiens), sequence (Q16620 32-822 limits assumed): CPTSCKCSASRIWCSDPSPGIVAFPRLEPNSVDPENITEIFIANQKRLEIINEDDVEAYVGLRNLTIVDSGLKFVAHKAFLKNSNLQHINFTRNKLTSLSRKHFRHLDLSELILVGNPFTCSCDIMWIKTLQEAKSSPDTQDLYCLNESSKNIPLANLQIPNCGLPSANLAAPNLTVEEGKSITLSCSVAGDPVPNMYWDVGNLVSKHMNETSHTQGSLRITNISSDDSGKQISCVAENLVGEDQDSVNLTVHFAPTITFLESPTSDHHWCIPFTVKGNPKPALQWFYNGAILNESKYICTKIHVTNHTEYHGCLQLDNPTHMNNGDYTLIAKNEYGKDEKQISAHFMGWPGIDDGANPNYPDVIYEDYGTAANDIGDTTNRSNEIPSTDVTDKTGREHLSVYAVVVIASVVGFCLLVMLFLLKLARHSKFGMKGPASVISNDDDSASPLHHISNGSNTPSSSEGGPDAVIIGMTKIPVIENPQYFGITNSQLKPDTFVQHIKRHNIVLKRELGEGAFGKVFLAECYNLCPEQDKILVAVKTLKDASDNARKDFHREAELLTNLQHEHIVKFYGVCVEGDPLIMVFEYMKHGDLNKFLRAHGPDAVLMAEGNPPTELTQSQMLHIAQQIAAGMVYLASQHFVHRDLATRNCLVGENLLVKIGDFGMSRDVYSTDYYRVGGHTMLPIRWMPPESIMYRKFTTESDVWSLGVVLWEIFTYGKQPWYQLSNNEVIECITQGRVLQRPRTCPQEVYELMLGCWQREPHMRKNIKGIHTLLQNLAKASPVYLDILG
# [13] = molecular target: BDNF/NT-3 growth factors receptor (Homo sapiens) (UniProt Q16620); conditions: at 1 µM
# [14] = molecular target: NT-3 growth factor receptor (Homo sapiens) (UniProt Q16288); conditions: at 0.1 µM
# NT-3 growth factor receptor (Homo sapiens), sequence (Q16288 32-839 limits assumed): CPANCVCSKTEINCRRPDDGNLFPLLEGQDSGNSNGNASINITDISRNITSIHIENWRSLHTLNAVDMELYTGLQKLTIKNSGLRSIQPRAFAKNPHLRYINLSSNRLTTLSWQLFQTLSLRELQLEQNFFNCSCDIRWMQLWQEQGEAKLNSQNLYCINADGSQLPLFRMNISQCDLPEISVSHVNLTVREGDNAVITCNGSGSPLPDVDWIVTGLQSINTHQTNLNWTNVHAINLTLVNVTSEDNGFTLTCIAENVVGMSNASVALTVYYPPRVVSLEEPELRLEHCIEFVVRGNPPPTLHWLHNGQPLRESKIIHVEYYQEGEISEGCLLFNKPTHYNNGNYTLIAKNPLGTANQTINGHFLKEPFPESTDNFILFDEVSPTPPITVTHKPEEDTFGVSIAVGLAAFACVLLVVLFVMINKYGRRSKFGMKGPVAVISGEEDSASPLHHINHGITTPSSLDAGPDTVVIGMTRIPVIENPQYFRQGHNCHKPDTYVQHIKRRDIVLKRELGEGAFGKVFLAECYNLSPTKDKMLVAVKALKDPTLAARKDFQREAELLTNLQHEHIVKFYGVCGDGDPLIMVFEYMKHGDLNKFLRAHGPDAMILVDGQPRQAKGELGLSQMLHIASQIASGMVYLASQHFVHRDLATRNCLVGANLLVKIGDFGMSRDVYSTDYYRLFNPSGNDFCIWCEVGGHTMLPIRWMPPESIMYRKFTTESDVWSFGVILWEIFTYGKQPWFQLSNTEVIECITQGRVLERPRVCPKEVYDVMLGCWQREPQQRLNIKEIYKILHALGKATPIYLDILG
# [15] = molecular target: NT-3 growth factor receptor (Homo sapiens) (UniProt Q16288); conditions: at 1 µM
# [16] = molecular target: T3, Tyrosine-protein kinase TXK (Homo sapiens) (UniProt P42681); conditions: at 0.1 µM
# T3 sequence (whole entry): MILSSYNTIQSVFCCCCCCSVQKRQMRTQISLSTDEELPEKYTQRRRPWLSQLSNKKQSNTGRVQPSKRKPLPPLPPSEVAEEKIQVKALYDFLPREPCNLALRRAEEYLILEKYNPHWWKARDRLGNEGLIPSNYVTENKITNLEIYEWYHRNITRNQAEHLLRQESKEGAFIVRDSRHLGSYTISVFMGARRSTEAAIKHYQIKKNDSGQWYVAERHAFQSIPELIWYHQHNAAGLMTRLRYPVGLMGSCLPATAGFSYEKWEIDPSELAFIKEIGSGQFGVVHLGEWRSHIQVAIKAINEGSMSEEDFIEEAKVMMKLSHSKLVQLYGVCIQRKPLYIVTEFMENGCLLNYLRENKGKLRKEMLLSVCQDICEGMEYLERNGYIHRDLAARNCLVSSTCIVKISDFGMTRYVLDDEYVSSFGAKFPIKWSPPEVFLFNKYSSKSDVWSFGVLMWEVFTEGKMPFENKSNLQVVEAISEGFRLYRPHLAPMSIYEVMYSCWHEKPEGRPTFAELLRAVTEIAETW
# [17] = molecular target: T3, Tyrosine-protein kinase TXK (Homo sapiens); conditions: at 1 µM
# [18] = molecular target: Non-receptor tyrosine-protein kinase TYK2 (Homo sapiens) (UniProt P29597); conditions: at 0.1 µM;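 further: each value is a mean of the inhibition readings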
# Non-receptor tyrosine-protein kinase TYK2 (Homo sapiens), sequence (P29597 whole entry): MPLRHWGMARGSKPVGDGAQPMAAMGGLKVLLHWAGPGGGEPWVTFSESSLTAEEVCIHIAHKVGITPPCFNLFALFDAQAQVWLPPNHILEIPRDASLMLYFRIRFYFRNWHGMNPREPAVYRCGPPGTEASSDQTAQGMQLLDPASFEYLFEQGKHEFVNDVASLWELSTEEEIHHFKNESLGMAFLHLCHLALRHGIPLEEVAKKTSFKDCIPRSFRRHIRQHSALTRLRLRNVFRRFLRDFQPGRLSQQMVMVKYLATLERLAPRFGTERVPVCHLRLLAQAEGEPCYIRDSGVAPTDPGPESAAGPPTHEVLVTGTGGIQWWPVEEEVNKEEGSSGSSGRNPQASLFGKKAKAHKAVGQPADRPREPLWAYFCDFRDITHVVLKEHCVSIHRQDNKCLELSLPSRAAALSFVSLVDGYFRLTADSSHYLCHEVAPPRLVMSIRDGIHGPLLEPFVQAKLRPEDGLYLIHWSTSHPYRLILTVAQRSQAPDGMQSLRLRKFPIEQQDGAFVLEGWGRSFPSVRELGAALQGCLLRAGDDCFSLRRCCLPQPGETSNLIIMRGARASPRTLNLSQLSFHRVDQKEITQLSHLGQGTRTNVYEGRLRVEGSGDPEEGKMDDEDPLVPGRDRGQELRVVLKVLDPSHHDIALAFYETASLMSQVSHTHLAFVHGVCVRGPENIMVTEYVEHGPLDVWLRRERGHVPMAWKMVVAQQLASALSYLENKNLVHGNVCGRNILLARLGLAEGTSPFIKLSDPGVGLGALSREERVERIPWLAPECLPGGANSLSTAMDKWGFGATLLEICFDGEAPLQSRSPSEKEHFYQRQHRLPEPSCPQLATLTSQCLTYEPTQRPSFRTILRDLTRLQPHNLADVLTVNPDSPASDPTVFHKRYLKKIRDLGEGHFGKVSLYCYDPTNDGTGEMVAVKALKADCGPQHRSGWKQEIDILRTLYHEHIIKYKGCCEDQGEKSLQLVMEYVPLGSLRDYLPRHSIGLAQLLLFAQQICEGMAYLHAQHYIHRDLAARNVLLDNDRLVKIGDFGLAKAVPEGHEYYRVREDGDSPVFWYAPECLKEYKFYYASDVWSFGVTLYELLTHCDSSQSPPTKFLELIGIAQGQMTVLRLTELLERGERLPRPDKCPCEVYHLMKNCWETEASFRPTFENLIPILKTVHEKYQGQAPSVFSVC
# [19] = molecular target: T4, Dual specificity protein kinase TTK (Homo sapiens) (UniProt P33981); conditions: at 1 µM;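 further: reported figures are mean TTK inhibition at 1 µM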
# T4 sequence (whole entry): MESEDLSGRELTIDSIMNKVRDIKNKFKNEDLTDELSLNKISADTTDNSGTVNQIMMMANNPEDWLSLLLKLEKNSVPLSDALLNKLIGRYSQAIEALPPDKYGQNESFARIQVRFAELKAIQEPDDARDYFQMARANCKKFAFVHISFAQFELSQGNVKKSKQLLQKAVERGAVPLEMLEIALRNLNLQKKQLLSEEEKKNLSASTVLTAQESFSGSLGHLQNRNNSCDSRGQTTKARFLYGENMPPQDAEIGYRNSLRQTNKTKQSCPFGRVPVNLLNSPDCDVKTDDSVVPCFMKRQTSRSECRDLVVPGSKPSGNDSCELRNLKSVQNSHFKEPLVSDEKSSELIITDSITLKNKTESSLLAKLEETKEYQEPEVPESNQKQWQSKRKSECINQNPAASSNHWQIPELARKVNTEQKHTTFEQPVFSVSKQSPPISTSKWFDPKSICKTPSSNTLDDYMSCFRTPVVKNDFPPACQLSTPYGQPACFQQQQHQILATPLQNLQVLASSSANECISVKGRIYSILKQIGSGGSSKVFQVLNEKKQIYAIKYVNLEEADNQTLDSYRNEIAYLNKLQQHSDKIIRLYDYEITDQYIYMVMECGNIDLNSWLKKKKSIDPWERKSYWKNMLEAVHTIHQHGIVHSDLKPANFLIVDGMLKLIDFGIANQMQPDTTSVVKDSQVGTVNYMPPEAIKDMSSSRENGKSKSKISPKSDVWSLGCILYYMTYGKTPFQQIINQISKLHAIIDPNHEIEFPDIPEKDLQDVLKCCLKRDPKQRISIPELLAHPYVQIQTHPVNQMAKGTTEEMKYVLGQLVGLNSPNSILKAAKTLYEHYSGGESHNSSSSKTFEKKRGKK
# [20] = molecular target: T5, Aurora kinase A (Homo sapiens) (UniProt O14965); conditions: at 0.1 µM;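 further: each reported value is a mean percent inhibition of Aurora-A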
# T5 sequence (whole entry): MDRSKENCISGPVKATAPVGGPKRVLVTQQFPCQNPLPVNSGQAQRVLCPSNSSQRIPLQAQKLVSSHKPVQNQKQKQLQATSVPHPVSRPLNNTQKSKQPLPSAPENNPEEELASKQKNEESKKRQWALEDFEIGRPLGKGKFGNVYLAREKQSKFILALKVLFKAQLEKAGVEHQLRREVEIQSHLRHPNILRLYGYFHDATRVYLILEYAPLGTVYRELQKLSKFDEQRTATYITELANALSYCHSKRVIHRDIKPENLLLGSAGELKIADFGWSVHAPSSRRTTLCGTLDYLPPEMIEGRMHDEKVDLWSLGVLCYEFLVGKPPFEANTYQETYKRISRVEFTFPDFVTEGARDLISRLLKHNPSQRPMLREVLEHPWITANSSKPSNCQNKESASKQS
Structure (SMILES),inhibition [1] [%],inhibition [2] [%],inhibition [3] [%],inhibition [4] [%],inhibition [5] [%],inhibition [6] [%],inhibition [7] [%],inhibition [8] [%],inhibition [9] [%],inhibition [10] [%],inhibition [11] [%],inhibition [12] [%],inhibition [13] [%],inhibition [14] [%],inhibition [15] [%],inhibition [16] [%],inhibition [17] [%],inhibition [18] [%],inhibition [19] [%],inhibition [20] [%]
O=C1NC(=O)C(c2ccc(Cl)cc2)=C1Nc1ccc(Cl)c(C(=O)O)c1,-0.32,-1.66,-1.1,-0.19,3.01,-3.22,0.53,-0.36,-0.48,0.44,0.46,1.23,0.65,-1.8,-0.55,-0.87,1.12,0.04,-3.54,-3.12
CS(=O)(=O)CCNCc1nc(-c2ccc3ncnc(Nc4ccc(F)c(Cl)c4)c3c2)cs1,-0.34,3.79,9.13,7.71,5.89,4.58,27.1,0.19,2.87,3.85,1.47,0.48,4.21,1.55,2.39,3.78,15.9,-3.38,6.34,1.71
CCn1c(-c2nonc2N)nc2ccncc21,1.46,2.56,3.46,2.16,2.72,3.44,-5.95,-0.95,-2.72,0.03,-0.79,-1.44,-3.63,-2.79,-1.79,0.17,3.88,0.97,6.38,2.36
COc1ccc(-c2coc3ncnc(N)c23)cc1,-0.96,3.6,5.59,2.58,7.38,0.94,-4.86,0.34,1.05,1.6,2.06,2.05,1.62,2.53,2.68,2.99,6.19,-3.01,11.5,3.09
COc1ccccc1Nc1ncc(-c2ccccc2)o1,-4.41,2.21,7.28,0.33,6.44,3.82,13.8,0.63,3.33,1.73,4.51,4.57,8.84,4.02,9.48,0.91,6.86,-6.02,11.9,4.71
CCCN1CCC=C(c2ccc(Nc3nc(Nc4ccccc4C(N)=O)c4cc[nH]c4n3)c(C)c2)C1,1.61,6.08,8.24,3.32,3.76,26.4,70.1,1,12.7,2.13,6.59,3.01,6.47,2.46,3.13,6.59,13.1,-5.21,70.7,6.15
CC1=C(C(=O)Nc2ccc3[nH]ncc3c2)C(c2ccc(F)cc2)NC(=O)N1 (stereo not given),1.72,2.11,2.37,0.66,3.1,4.95,31.2,0.84,3.68,0.85,3.3,0.91,4.06,0.06,5.04,1.25,3.78,1.26,1.11,7.75
Cc1ccc(C(=O)NC2CCCCC2)cc1-c1ccc(C(=O)NCC2CC2)cc1,0.52,4.18,5.66,1.79,4.17,0.56,-2.52,2.3,4.5,2.3,2.19,0.88,-0.15,0.18,-0.57,4.64,5.63,1.37,8.51,4.04
CCn1c(-c2nonc2N)nc2c(C#CC(C)(C)O)nc(CN3CCCC3)cc21,-0.03,-0.24,1.81,2.79,3.96,-0.12,-4.05,-0.98,-1.32,-2.07,-1.66,-0.98,-0.47,-1.68,-2.34,1.55,2.08,3.47,5.1,0.54
COc1cccc(-n2ncc3c(N/N=C/c4cccc(F)c4)ncnc32)c1,-0.87,-1.33,2.09,1.49,9,2.13,2.44,0.24,0.25,3.27,3.57,2.75,6.27,2.97,7.58,-0.86,1.52,-0.2,10.5,-2.23
